Assay results: PubChem BioAssay (Tox21)
Several values for one entry are separate records, joined by “and”; a condition that tells them apart may be missing. Identical values can stand only once. Inconclusive results are not listed. Where a call stands in place of a potency, no number is given. Activity calls are given as the source filed them. The call rests on the fitted dose curve; in most records, active means well fitted curve in the direction sought with a large enough effect in the repeat runs; inconclusive means weak or mixed curves; inactive means no such curve, though single readings can be large; an effect the other way counts as inactive or inconclusive.

assay: qHTS assay to identify small molecule antagonists of the retinoid acid receptor (RAR) signaling pathway - cell viability counter screen (AID 1159551); conditions: C3RL4 cells viability, ATP luminescence (CellTiter-Glo), 6 h; series mostly up to 92.4 µM; activity change, negative = cytotoxicity: at the top concentration; further: nearly all actives have a fitted effect of over 35% in size
Procedure, shortened: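 Viability of C3RL4 cells is quantified from ATP by luminescence after 6 h treatment at 37 C with compounds and 1 uM retinol.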

Row | SMILES | Potency | activity change, negative = cytotoxicity
1 | COc1ccc(C=O)cc1 | inactive | 
2 | CCN(N=O)C(N)=O | inactive | 
3 | Cc1cc(C)cc(C)c1 | inactive | 
4 | CC(O)CCO (stereo not given) | inactive | 
5 | O=C(NC(=O)c1c(F)cccc1F)Nc1ccc(Cl)cc1 | inactive | 
6 | CCC(C)(c1ccc(O)cc1)c1ccc(O)cc1 | inactive | 
7 | CCCCN(CCCC)N=O | inactive | 
8 | CC(C)(c1cc(Cl)c(O)c(Cl)c1)c1cc(Cl)c(O)c(Cl)c1 | inactive | 
9 | Nc1ccc(Cl)c(Cl)c1 | inactive | 
10 | CN(C)C(=O)Nc1ccc(Cl)cc1 | inactive | 
11 | Oc1cc(Cl)c(Cl)cc1Cl | inactive | 
12 | C=CCN(CC=C)C(=O)C(Cl)Cl | inactive | 
13 | Oc1ccc(-c2ccccc2)cc1 | inactive | 
14 | C=CCc1ccc(OC)cc1 | inactive | 
15 | COP(=S)(OC)Oc1cc(Cl)c(Cl)cc1Cl | inactive | 
16 | CCOC(=O)C(C)OC(=O)c1cc(Oc2ccc(C(F)(F)F)cc2Cl)ccc1[N+](=O)[O-] (stereo not given) | inactive | 
17 | CC(C)(C)c1ccccc1O | inactive | 
18 | CNC(=O)Oc1cccc2c1OC(C)(C)O2 | inactive | 
19 | c1nc[nH]n1 | inactive | 

Row | SMILES | Potency | activity change, negative = cytotoxicity
20 | O=C(O)C(F)(F)C(F)(F)C(F)(F)C(F)(F)C(F)(F)C(F)(F)C(F)(F)F | inactive | 
21 | CCCCCc1cc(O)cc(O)c1 |  | -2.34% (inactive)
22 | CCC(C)c1ccc(O)cc1 (stereo not given) | inactive | 
23 | COC(=O)c1sccc1S(=O)(=O)NC(=O)Nc1nc(C)nc(OC)n1 | inactive | 
24 | CCC(C)(C)c1ccc(O)cc1 | inactive | 
25 | COP(=O)(OC)OC | inactive | 
26 | c1ccc(P(c2ccccc2)c2ccccc2)cc1 | inactive | 
27 | Cc1ccc2c(c1N)C(=O)c1ccccc1C2=O |  | -5.61% (inactive)
28 | N#CC(Br)Br | inactive | 
29 | CCCCNC(=O)n1c(NC(=O)OC)nc2ccccc21 | inactive | 
30 | CCCCN(CC)c1c([N+](=O)[O-])cc(C(F)(F)F)cc1[N+](=O)[O-] | inactive | 
31 | C1=Cc2cccc3cccc1c23 | inactive | 
32 | Clc1nc(Cl)nc(Cl)n1 | inactive | 
33 | c1ccc(NNc2ccccc2)cc1 |  | -0.654% (inactive)
34 | C=CC(=O)OCCO |  | 4.62% (inactive)
35 | c1ccc(N=Nc2ccccc2)cc1 | inactive | 
36 | CCCCC(CC)COC(=O)c1ccc(C(=O)OCC(CC)CCCC)c(C(=O)OCC(CC)CCCC)c1 (stereo not given) | inactive | 
37 | c1ccc(-c2cccc(-c3ccccc3)c2)cc1 | inactive | 
38 | CCN(CC)C(=O)SCc1ccc(Cl)cc1 | inactive | 

assay: qHTS assay to identify small molecule antagonists of the retinoic acid receptor (RAR) signaling pathway (AID 1159552; further: nearly all actives have a fitted effect of over 50% in size); conditions: C3RL4 RARE luciferase reporter, retinol-stimulated, 6 h; series mostly up to 92.4 µM; activity, negative = inhibition: at the top concentration
Procedure, shortened: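 Retinol at 1 uM final stimulated RARE-luciferase expression in C3RL4 cells exposed to test compounds for 6 hr at 37 C. Reduced luminescence, read 30 min after detection reagent, indicated pathway antagonism.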

Row | SMILES | Potency | activity, negative = inhibition
39 | CCN(N=O)C(N)=O | inactive | 
40 | Cc1cc(C)cc(C)c1 | inactive | 
41 | CC(O)CCO (stereo not given) | inactive | 
42 | O=C(NC(=O)c1c(F)cccc1F)Nc1ccc(Cl)cc1 | inactive | 
43 | Oc1ccc(-c2ccccc2)cc1 | inactive | 
44 | COP(=S)(OC)Oc1cc(Cl)c(Cl)cc1Cl | inactive | 
45 | CCOC(=O)C(C)OC(=O)c1cc(Oc2ccc(C(F)(F)F)cc2Cl)ccc1[N+](=O)[O-] (stereo not given) | inactive | 
46 | COC(=O)c1sccc1S(=O)(=O)NC(=O)Nc1nc(C)nc(OC)n1 | inactive | 
47 | Cc1ccc2c(c1N)C(=O)c1ccccc1C2=O | inactive | 
48 | N#CC(Br)Br | inactive | 
49 | CCCCNC(=O)n1c(NC(=O)OC)nc2ccccc21 | inactive | 
50 | CCCCN(CC)c1c([N+](=O)[O-])cc(C(F)(F)F)cc1[N+](=O)[O-] | inactive | 
51 | C1=Cc2cccc3cccc1c23 | inactive | 
52 | c1ccc(NNc2ccccc2)cc1 | inactive | 
53 | c1ccc(N=Nc2ccccc2)cc1 | inactive | 
54 | CCCCC(CC)COC(=O)c1ccc(C(=O)OCC(CC)CCCC)c(C(=O)OCC(CC)CCCC)c1 (stereo not given) |  | -4.62% (inactive)
55 | c1ccc(-c2cccc(-c3ccccc3)c2)cc1 | inactive | 
56 | CCN(CC)C(=O)SCc1ccc(Cl)cc1 | inactive | 

assay: qHTS assay to identify small molecule agonists of the retinoic acid receptor (RAR) signaling pathway (AID 1159553); conditions: C3RL4 RARE luciferase reporter, agonist, 6 h; activation: at 73.3 µM (top of the series) unless noted; further: potency means the concentration at half of the fitted maximal effect
Procedure, shortened: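 Compounds dissolved in DMSO were pinned onto C3RL4 cells seeded the previous day, and plates were held 6 hr at 37 C. RARE-driven luciferase output was then read by luminescence.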

Row | SMILES | Potency | activation
57 | CCN(N=O)C(N)=O | inactive | 
58 | Cc1cc(C)cc(C)c1 | inactive | 
59 | CC(O)CCO (stereo not given) |  | 0.0301% [at 94.8 µM] (inactive)
60 | COP(=S)(OC)Oc1cc(Cl)c(Cl)cc1Cl | inactive | 
61 | CCOC(=O)C(C)OC(=O)c1cc(Oc2ccc(C(F)(F)F)cc2Cl)ccc1[N+](=O)[O-] (stereo not given) | inactive | 
62 | COC(=O)c1sccc1S(=O)(=O)NC(=O)Nc1nc(C)nc(OC)n1 | inactive | 
63 | Cc1ccc2c(c1N)C(=O)c1ccccc1C2=O | 1.7 µM (active) and 1.93 µM (active) | 
64 | N#CC(Br)Br | inactive | 
65 | CCCCNC(=O)n1c(NC(=O)OC)nc2ccccc21 | 13.6 µM (active) | 
66 | CCCCN(CC)c1c([N+](=O)[O-])cc(C(F)(F)F)cc1[N+](=O)[O-] | inactive | 
67 | C1=Cc2cccc3cccc1c23 | inactive | 
68 | c1ccc(N=Nc2ccccc2)cc1 |  | 14.7% [at 94.8 µM] (inactive)
69 | CCCCC(CC)COC(=O)c1ccc(C(=O)OCC(CC)CCCC)c(C(=O)OCC(CC)CCCC)c1 (stereo not given) | inactive | 
70 | c1ccc(-c2cccc(-c3ccccc3)c2)cc1 | 6.93 µM (active) and 4.86 µM (active) | 
